We go through 26 compounds from PubChem BioAssay (NCATS).

Records with an inconclusive call do not appear. A call without a number means that no potency is given here. Calls of active or inactive are those of the source. The call rests on the fitted dose curve; in most records, active means well fitted inhibition curve with a large enough effect; inconclusive means small, poorly fitted or top-dose-only effect; inactive means flat fitted curve, though single readings scatter.

The target of this assay is Aldehyde dehydrogenase, mitochondrial (Homo sapiens) (UniProt P05091). Description: qHTS for Inhibitors of the Aldehyde Dehydrogenase Family (ALDH2) Primary screen (AID 2061308). Further: nearly all actives have a fitted effect of over 55% in size. The settings on record: ALDH2 enzyme inhibition qHTS, 1536-well; series mostly up to 56 µM. Background: qHTS replaces the single test concentration by a dilution series.
On to `C=CC(C)(CC/C=C(\C)C(=O)OC)OC1OC(COC(=O)CC(C)(O)CC(=O)O)C(O)C(O)C1O` (stereo unspecified), for which the Potency result was “inactive”.
The same measure, in the same setting: the same measure for `CC1=C2C(=O)O[C@@H](c3ccoc3)[C@]2(C)CCC1`: “inactive”.
Take `O=C(N/N=C/c1ccc(O)c(O)c1)c1cc2ccccc2cc1O`: the Potency entry was “inactive”.
As to `CC(C)[C@H]1CC[C@@]2(O)COC(=O)[C@H]2[C@@H]1/C=C(\CO)C(=O)O`, the Potency result was “inactive”.
Same read-out and setting: the same measure for `O=C1C=CC(O)(/C=C/C(=O)OC[C@H]2O[C@@H](Oc3ccc(O)cc3)[C@H](O)[C@@H](O)[C@@H]2O)C=C1`: “inactive”; for `O=C(/C=C/c1ccc(O)cc1)OCC1OC(O)C(OC2OC(CO)C(O)C(O)C2O)C(O)C1O` (stereo unspecified): “inactive”; for `COCCCNC(=O)c1ccc(Cn2c(=O)c3ccccc3n(Cc3ccc(C(C)C)cc3)c2=O)cc1`: “inactive”.
Still for that read-out and setting: under `CC12CCC3c4ccc(OC5OC(C(=O)O)C(O)C(O)C5O)cc4CCC3C1CCC2O` (stereo unspecified) stands “inactive”; under `C=CC[C@]12C[C@@H](OC)C(=O)C(OC)=C1O[C@@H](c1cc(OC)c3c(c1)OCO3)[C@@H]2C`, “inactive”.
As to `OCC1OC(Oc2cc(O)c3c(c2)OC(c2ccc(O)cc2)C(O)C3)C(O)C1O` (stereo unspecified), the Potency result is “inactive”.
Turning to `CC1OC(OC2CCC3(C)C(CCC4(C)C3C=CC35OCC6(CCC(C)(C)CC63)CCC45C)C2(C)CO)C(OC2OC(CO)C(O)C(O)C2O)C(O)C1OC1OC(CO)C(O)C(O)C1O` (stereo unspecified), the Potency result was “inactive”.
As for `C[C@@H]1O[C@@H](O[C@H]2[C@H](O[C@H]3[C@H](O[C@H]4CC[C@@]5(C)C(CC[C@]6(C)C5CC=C5[C@@H]7CC(C)(C)CC[C@]7(C(=O)O[C@@H]7O[C@H](CO)[C@@H](O[C@@H]8O[C@@H](C)[C@H](O)[C@@H](O)[C@H]8O)[C@H](O)[C@H]7O)CC[C@]56C)C4(C)C)OC[C@H](O)[C@@H]3O)O[C@H](CO)[C@@H](O)[C@@H]2O)[C@H](O)[C@H](O)[C@H]1O` (stereo partly specified), the activity change, negative = inhibition was 3.25% [at 11.2 µM] (inactive).
With `CC(C)CC(c1c(O)c(C=O)c(O)c(C=O)c1O)C1CCC(C)(O)C2CC(C(C)(C)O)CCC12C` (stereo unspecified), the Potency result was “inactive”.
Still for that read-out and setting: under `CC(C)(C)OC(=O)c1ncn2c1C(C)(C)Nc1ccccc1-2` stands “inactive”; under `C=C1C2CCC3CC2(CC(O)C2(O)C1CC(OC1OC(CO)C(O)C(O)C1O)C2(C)C)CC3(C)O` (stereo unspecified), “inactive”; under `C[C@@H]1C(=O)O[C@H](C)[C@H]1CC(=O)[C@](C)(O)[C@H]1CC[C@@]2(O)C3=CC(=O)[C@@H]4C[C@@H](O)[C@@H](O)C[C@]4(C)C3CC[C@]12C` (stereo partly specified), “inactive”.
Same read-out and setting: the same measure for `C=CC(C)(C)O[C@@H]1O[C@H](CO[C@@H]2OC[C@](O)(CO)[C@H]2O)[C@@H](O)[C@H](O)[C@H]1O`: “inactive”; for `CCc1cc(CC[C@]2(C3CCCC3)CC(O)=C(Cc3nc4nc(C)cc(C)n4n3)C(=O)O2)cc(CC)n1`: “inactive”.
For `C[C@@H]1O[C@@H](O[C@@H]2CO[C@@H](O[C@H]3CC[C@@]4(C)C(CC[C@]5(C)C4CC=C4[C@@H]6CC(C)(C)CC[C@]6(C(=O)O[C@@H]6O[C@H](CO)[C@@H](O)[C@H](O)[C@H]6O)CC[C@]45C)[C@]3(C)CO)[C@H](O)[C@H]2O[C@@H]2O[C@H](CO)[C@@H](O)[C@H](O)[C@H]2O)[C@H](O)[C@H](O)[C@H]1O` (stereo partly specified), the Potency result was “inactive”.
Turning to `Cc1ccc([C@@H]2CC=C(C(=O)O)[C@H](c3ccc(C(C)(C)C)cc3)N2S(=O)(=O)c2ccc(C)cc2)cc1`, the Potency result is “inactive”.
Consider `C/C(=C\CC[C@H](CO)[C@@H]1CC[C@]2(C)C3=C(CC[C@@]12C)[C@@]1(C)CCC(=O)C(C)(C)C1CC3)C(=O)O` (stereo partly specified), for which the Potency entry was “inactive”.
As to `CCC(C)C(=O)OC1CC(O)C23C4OCC5(C(O)CC2C1(C)C(O)O4)C3C(=O)CC1(C)C(c2ccoc2)CC2OC215` (stereo unspecified), the Potency result was “inactive”.
On the same count and under the same terms, under `CCCCC1CCC(c2nc(-c3ccncc3)no2)CC1` (stereo unspecified) stands “inactive”; under `O=C(C1=CCN2c3c(cccc31)OC[C@H]2CN1CCOCC1)c1cccc2ccccc12`, “inactive”.
Regarding `C=C1CO[C@@]2(O[C@H]3CC4C5CC=C6C[C@@H](O)C[C@@H](O[C@@H]7OC[C@H](O)[C@H](O[C@@H]8OC[C@@H](O)[C@H](O)[C@H]8O)[C@H]7O[C@@H]7O[C@@H](C)[C@H](OC(C)=O)[C@@H](OC(C)=O)[C@H]7OC(C)=O)[C@]6(C)C5CC[C@]4(C)[C@@H]3[C@@H]2C)[C@@H](O)[C@H]1OC1OC(C)C(O)C(O)C1O` (stereo partly specified), the activity change, negative = inhibition is 8.25% [at 11.2 µM] (inactive).
On to `COc1cc2nc(=NC(=O)c3cccnc3)n3c(c2cc1OC)NCC3`, for which the Potency result is “inactive”.
